# From PubChem BioAssay AID720549 (National Center for Advancing Translational Sciences (NCATS), 2013)
# Results filed as inconclusive are left out. Entries that show only a call come without a potency. Active and inactive are the calls of the source. Calls follow the shape of the dose curve; as a rule, active = well fitted inhibition curve with a large enough effect; inconclusive = small, poorly fitted or top-dose-only effect; inactive = flat fitted curve, though single readings scatter.
# Biological target: RecQ-like DNA helicase BLM (Homo sapiens) (UniProt P54132)
# Experiment: qHTS for Inhibitors of Bloom's syndrome helicase (BLM): Helicase ATPase Orthogonal Confirmatory Assay for SAR
# Conditions: purified BLM helicase ATPase activity assay; series mostly up to 57.1 µM
# Summary of the method: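 Purified BLM (2 nM) in Tris-HCl pH 8.0 with MgCl2, DTT, Tween-20, preincubated 15 min with compound. Reaction with 200 nM ssDNA and 100 uM ATP ran 15 min; ADP-Glo luminescence, four-parameter Hill fit.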
# RecQ-like DNA helicase BLM (Homo sapiens), sequence (P54132 whole entry, looked up): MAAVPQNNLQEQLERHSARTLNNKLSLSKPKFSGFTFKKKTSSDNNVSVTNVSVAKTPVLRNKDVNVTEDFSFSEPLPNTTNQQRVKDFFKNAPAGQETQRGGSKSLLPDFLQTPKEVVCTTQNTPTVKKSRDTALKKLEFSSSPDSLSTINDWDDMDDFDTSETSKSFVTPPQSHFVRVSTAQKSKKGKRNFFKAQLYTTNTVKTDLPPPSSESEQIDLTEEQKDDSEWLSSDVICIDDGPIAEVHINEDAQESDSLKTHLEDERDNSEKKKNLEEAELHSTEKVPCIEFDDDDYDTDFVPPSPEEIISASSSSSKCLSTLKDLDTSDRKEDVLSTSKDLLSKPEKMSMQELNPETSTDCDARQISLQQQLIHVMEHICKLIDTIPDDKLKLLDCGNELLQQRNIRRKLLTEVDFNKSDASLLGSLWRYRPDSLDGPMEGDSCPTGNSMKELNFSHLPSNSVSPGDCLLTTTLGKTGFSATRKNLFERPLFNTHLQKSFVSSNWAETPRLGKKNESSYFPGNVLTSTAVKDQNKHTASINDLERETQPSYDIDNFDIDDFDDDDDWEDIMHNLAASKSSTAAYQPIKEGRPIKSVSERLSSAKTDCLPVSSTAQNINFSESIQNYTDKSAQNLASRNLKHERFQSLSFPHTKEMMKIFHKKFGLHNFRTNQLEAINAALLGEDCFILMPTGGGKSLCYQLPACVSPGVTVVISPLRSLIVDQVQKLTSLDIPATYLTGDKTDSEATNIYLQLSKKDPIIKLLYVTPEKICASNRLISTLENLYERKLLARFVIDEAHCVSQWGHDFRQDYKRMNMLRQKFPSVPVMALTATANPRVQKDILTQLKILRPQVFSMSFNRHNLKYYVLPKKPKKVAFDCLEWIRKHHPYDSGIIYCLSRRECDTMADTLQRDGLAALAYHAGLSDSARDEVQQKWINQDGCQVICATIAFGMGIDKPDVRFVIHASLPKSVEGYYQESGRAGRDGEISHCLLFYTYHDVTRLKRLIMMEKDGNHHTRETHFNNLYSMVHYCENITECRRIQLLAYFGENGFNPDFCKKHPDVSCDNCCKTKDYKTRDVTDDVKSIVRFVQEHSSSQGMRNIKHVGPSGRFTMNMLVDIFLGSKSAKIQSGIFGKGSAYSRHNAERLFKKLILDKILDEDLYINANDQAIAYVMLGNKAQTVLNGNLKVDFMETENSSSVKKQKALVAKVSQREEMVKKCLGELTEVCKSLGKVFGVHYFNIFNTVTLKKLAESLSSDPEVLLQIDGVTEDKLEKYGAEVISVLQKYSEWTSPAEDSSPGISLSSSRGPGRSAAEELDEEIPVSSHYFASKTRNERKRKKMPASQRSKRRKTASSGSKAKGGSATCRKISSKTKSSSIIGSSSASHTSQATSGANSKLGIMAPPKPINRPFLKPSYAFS
row,Compound,Potency
1,O=C(Nc1ccc2sccc2c1)Nc1nnc(-c2cccnc2)s1,inactive
2,N#Cc1cccc(NC(=O)Nc2nnc(-c3ccncc3)s2)c1,2290 nM (active)
3,O=C(Nc1ccc(N2CCOCC2)c(F)c1)Nc1nnc(-c2ccncc2)s1,inactive
4,O=C(Nc1ccc(N2CCOCC2)c(C(F)(F)F)c1)Nc1nnc(-c2ccncc2)s1,inactive
5,O=C(Nc1ccc(-c2ccccc2)cc1)Nc1nnc(-c2ccncc2)s1,inactive
6,O=C(Nc1ccc(F)c(C(F)(F)F)c1)Nc1nnc(-c2ccncc2)o1,inactive
7,Cc1cc(NC(=O)Nc2nnc(-c3ccncc3)s2)ccc1F,inactive
8,O=C(Nc1ccc2ccccc2c1)Nc1nnc(-c2ccccc2F)s1,inactive
9,N#Cc1cc(NC(=O)Nc2nnc(-c3ccncc3)s2)ccc1Br,646 nM (active)
10,O=C(Nc1ccc(Cl)c(Cl)c1)N1CCN(c2ccncc2)CC1,inactive
11,CN(C(=O)Nc1ccc2ccccc2c1)c1nnc(-c2ccncc2)s1,inactive
12,CC(=O)c1ccc(NC(=O)Nc2nnc(-c3ccncc3)s2)cc1,inactive
13,O=C(Nc1ccc(Oc2ccccc2)cc1)Nc1nnc(-c2ccncc2)s1,inactive
14,Cc1cc(NC(=O)Nc2cccc(-c3ccncc3)n2)ccc1Br,inactive
15,O=C(Nc1ccc(F)c(C(F)(F)F)c1)Nc1nnc(C2CCCCC2)s1,inactive
16,COc1ccc(NC(=O)Nc2ccc(-c3nc4ccccc4[nH]3)cc2)cc1OC,inactive

row,Compound,Potency
1,Cc1cc(C)c(-c2nnc(NC(=O)Nc3ccc4ccccc4c3)s2)c(C)c1,inactive
2,O=C(Nc1ccc(Cl)c([N+](=O)[O-])c1)Nc1nnc(-c2ccncc2)s1,1820 nM (active)
3,CC(=O)c1cccc(NC(=O)Nc2nnc(-c3ccncc3)s2)c1,inactive
4,O=C(Nc1ccc(F)c(C(F)(F)F)c1)Nc1cccc(-c2ccncc2)n1,inactive
5,O=C(Nc1ccc(Cl)c(Cl)c1)Nc1ccnc(-c2ccncc2)n1,inactive
6,CCCCCCNC(=O)Nc1nnc(-c2ccncc2)s1,inactive
7,Nc1ccc(-c2nnc(NC(=O)Nc3ccc(Cl)c(Cl)c3)s2)cc1,inactive
8,O=C(Nc1ccc(F)c(C(F)(F)F)c1)Nc1nnc(-c2ccncc2)s1,inactive
9,O=C(Nc1ccc(-n2cncn2)c(C(F)(F)F)c1)Nc1nnc(-c2ccncc2)s1,20400 nM (active)
10,O=C(Nc1ccc(Cl)nc1)Nc1nnc(-c2ccncc2)s1,1620 nM (active)
11,O=C(Nc1ccc(-c2nc3ccccc3[nH]2)cc1)Nc1ccc2occc2c1,inactive
12,O=C(Nc1ccc(Cl)c(Cl)c1)Nc1nnc(N2CCNCC2)s1,inactive
13,O=C(Nc1ccc2ccccc2c1)Nc1nnc(-c2ccncc2)s1,3240 nM (active)
14,O=C(Nc1ccc(Cl)c(Cl)c1)Nc1nnc(-c2ccncc2)o1,inactive
15,N#Cc1cc(NC(=O)Nc2nnc(-c3ccncc3)s2)ccc1-c1ccc[nH]1,7250 nM (active)
16,O=C(Nc1nnc(-c2ccncc2)s1)Oc1ccc2ccccc2c1,32400 nM (active)
